# Test results: PubChem BioAssay (NCI)
# The panel holds about 79,000 compounds, 15% with a hit somewhere; the sample as a whole holds those more often. A number with no mark means an inactive call. The source made the active and inactive calls. Rule as the data show it: active = growth inhibition above about 70%; inactive = the rest.
# Legend:
# [1] = NCI Yeast Anticancer Drug Screen. Data for the wt2 strain (AID 169);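 also: 0% = growth of vehicle-treated yeast cultures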; conditions: S. cerevisiae wt2 strain growth inhibition, active compounds read high
# How it was run: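 Read-out: growth inhibition versus vehicle-treated control cultures after compound exposure of the yeast strain.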
# [2] = NCI Yeast Anticancer Drug Screen. Data for the mlh1 strain (AID 171);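 also: 0% = growth of vehicle-treated control cultures of the same strain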; conditions: S. cerevisiae mlh1 strain growth inhibition, active compounds read high
# How it was run: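 Read-out: growth inhibition versus vehicle controls. Strain: engineered yeast with a defined DNA repair or cell cycle defect, compound-treated.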
# [3] = NCI Yeast Anticancer Drug Screen. Data for the sgs1 strain (AID 173);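 also: 0% = growth of vehicle-only control cultures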; conditions: S. cerevisiae sgs1 mutant, active compounds read high
# How it was run: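 Read-out: yeast growth inhibition relative to vehicle controls, following compound exposure of a strain with a defined DNA repair/cell cycle alteration.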
# [4] = NCI Yeast Anticancer Drug Screen. Data for the mlh1 rad18 strain (AID 175); conditions: S. cerevisiae mlh1 rad18 strain growth inhibition, active compounds read high
# How it was run: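 Yeast w/ defined DNA-repair lesions; compound exposure; growth vs vehicle controls → % inhibition.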
# [5] = NCI Yeast Anticancer Drug Screen. Data for the rad18 strain (AID 177); conditions: S. cerevisiae rad18 mutant growth inhibition, active compounds read high
# How it was run: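 Readout: growth inhibition vs vehicle controls. Cells: genetically altered yeast strain, DNA repair defect.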
# [6] = NCI Yeast Anticancer Drug Screen. Data for the rad52 strain (AID 147);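 also: 0% = growth of vehicle-treated control cultures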; conditions: S. cerevisiae rad52 mutant growth inhibition, active compounds read high
# How it was run: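 Read-out: growth inhibition versus vehicle-treated controls. Cells were a DNA repair-deficient yeast strain treated with compounds.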
# [7] = NCI Yeast Anticancer Drug Screen. Data for the wt1 strain (AID 149);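 also: 0% = growth of vehicle-treated wt1 cultures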; conditions: S. cerevisiae wt1 strain (SPY 50644) growth inhibition, active compounds read high
# How it was run: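 The wt1 strain was treated with compounds, and growth was compared with vehicle-treated cultures to give inhibition.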
# [8] = NCI Yeast Anticancer Drug Screen. Data for the rad50EPP+ strain (AID 151);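 also: 0% = growth of vehicle-treated control cultures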; conditions: S. cerevisiae rad50 mutant strain, active compounds read high
# How it was run: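 Growth inhibition read against vehicle controls in rad50EPP+ yeast, a strain altered in DNA damage repair, after compound exposure.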
# [9] = NCI Yeast Anticancer Drug Screen. Data for the mgt1 strain (AID 153); conditions: S. cerevisiae mgt1 mutant growth inhibition, active compounds read high
# How it was run: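 mgt1 yeast grown with test compound; read-out is growth inhibition versus vehicle-treated cultures.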
# [10] = NCI Yeast Anticancer Drug Screen. Data for the rad50 strain (AID 155);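 also: 0% = growth of vehicle-only cultures of the same strain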; conditions: S. cerevisiae rad50 strain growth inhibition, active compounds read high
# How it was run: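 Cells are treated with compound, grown, and their growth is then scored against vehicle-only cultures of the same repair-deficient yeast strain.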
# [11] = NCI Yeast Anticancer Drug Screen. Data for the mec2-1 strain (AID 157); conditions: S. cerevisiae mec2-1 strain, active compounds read high
# How it was run: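 Yeast mec2-1 mutant treated with compound. Readout: growth inhibition vs vehicle controls.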
# [12] = NCI Yeast Anticancer Drug Screen. Data for the rad14 strain (AID 159);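 also: 0% = growth of vehicle-treated control cultures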; conditions: S. cerevisiae rad14 strain growth inhibition, active compounds read high
# How it was run: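 Readout: yeast growth inhibition, referenced to vehicle-only cultures. Strain bears a defined alteration in DNA damage repair.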
# [13] = NCI Yeast Anticancer Drug Screen. Data for the sgs1 mgt1 strain (AID 161);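 also: 0% = growth of cultures given vehicle only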; conditions: S. cerevisiae sgs1 mgt1 strain, active compounds read high
# How it was run: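 Test agents were incubated with a DNA-repair-mutant yeast strain. Growth was then read and compared against vehicle-treated controls.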
# [14] = NCI Yeast Anticancer Drug Screen. Data for the CLN2oe strain (AID 163);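 also: 0% = growth of vehicle-only control cultures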; conditions: S. cerevisiae CLN2oe strain, active compounds read high
# How it was run: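 Read-out: yeast growth inhibition, expressed relative to vehicle-only controls. The strain bears an engineered cell-cycle alteration.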
# [15] = NCI Yeast Anticancer Drug Screen. Data for the cln2 rad14 strain (AID 165);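 also: 0% = growth equal to vehicle treated cultures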; conditions: S. cerevisiae cln2 rad14 strain, active compounds read high
# How it was run: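 cln2 rad14 yeast strain; compound exposure; growth inhibition read vs vehicle controls.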
# [16] = NCI Yeast Anticancer Drug Screen. Data for the bub3 strain (AID 167); conditions: S. cerevisiae bub3 mutant strain, active compounds read high
# How it was run: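 Part of a panel of yeast mutants defective in DNA damage repair or cell cycle regulation. Each strain is grown with compound, and inhibition is calculated relative to solvent-treated cultures.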
# [17] = at 5.0 µM (retest, dose inferred, filed as 0.5)
# [18] = at 50.0 µM (retest, dose inferred, filed as 5.0)
smiles,measurement,setting,value
N#Cc1ccc(C2NN=CC23C(=O)c2ccccc2OC3c2ccccc2)cc1 (stereo unspecified),growth inhibition,[1]; at 1.2 µM,0%
same,growth inhibition,[1]; at 3.7 µM,0%
same,growth inhibition,[1]; at 11.0 µM,2%
same,growth inhibition,[1]; at 33.0 µM,1%
same,growth inhibition,[1]; at 100.0 µM,3%
same,growth inhibition,[2]; at 1.2 µM,0%
same,growth inhibition,[2]; at 3.7 µM,-5%
same,growth inhibition,[2]; at 11.0 µM,0%
same,growth inhibition,[2]; at 33.0 µM,-2%
same,growth inhibition,[2]; at 100.0 µM,4%
same,growth inhibition,[3]; at 1.2 µM,0%
same,growth inhibition,[3]; at 3.7 µM,-4%
same,growth inhibition,[3]; at 11.0 µM,-3%
same,growth inhibition,[3]; at 33.0 µM,-3%
same,growth inhibition,[3]; at 100.0 µM,-1%
same,growth inhibition,[4]; [17],-14%
same,growth inhibition,[4]; [18],60%
same,growth inhibition,[4]; at 50.0 µM,56.4%
same,growth inhibition,[5]; at 1.2 µM,-3%
same,growth inhibition,[5]; at 3.7 µM,-4%
same,growth inhibition,[5]; at 11.0 µM,-3%
same,growth inhibition,[5]; at 33.0 µM,-16%
same,growth inhibition,[5]; at 100.0 µM,-1%
c1ccc2c(c1)sc1nc3ccncc3nc12,growth inhibition,[6]; at 1.2 µM,5%
same,growth inhibition,[6]; at 3.7 µM,16%
same,growth inhibition,[6]; at 11.0 µM,38%
same,growth inhibition,[6]; at 33.0 µM,61%
same,growth inhibition,[6]; at 100.0 µM,92% (active)
same,growth inhibition,[7]; at 1.2 µM,0%
same,growth inhibition,[7]; at 3.7 µM,13%
same,growth inhibition,[7]; at 11.0 µM,21%
same,growth inhibition,[7]; at 33.0 µM,20%
same,growth inhibition,[7]; at 100.0 µM,29%
same,growth inhibition,[8]; at 1.2 µM,23%
same,growth inhibition,[8]; at 3.7 µM,52%
same,growth inhibition,[8]; at 11.0 µM,55%
same,growth inhibition,[8]; at 33.0 µM,85% (active)
same,growth inhibition,[8]; at 100.0 µM,89% (active)
same,growth inhibition,[9]; at 1.2 µM,2%
same,growth inhibition,[9]; at 3.7 µM,-2%
same,growth inhibition,[9]; at 11.0 µM,-1%
same,growth inhibition,[9]; at 33.0 µM,-1%
same,growth inhibition,[9]; at 100.0 µM,2%
same,growth inhibition,[10]; at 1.2 µM,79% (active)
same,growth inhibition,[10]; at 3.7 µM,35%
same,growth inhibition,[10]; [17],-55%
same,growth inhibition,[10]; at 11.0 µM,61%
same,growth inhibition,[10]; at 33.0 µM,76% (active)
same,growth inhibition,[10]; [18],87% (active)
same,growth inhibition,[10]; at 50.0 µM,90% (active)
same,growth inhibition,[10]; at 100.0 µM,87% (active)
same,growth inhibition,[11]; at 1.2 µM,5%
same,growth inhibition,[11]; at 3.7 µM,1%
same,growth inhibition,[11]; [17],-38%
same,growth inhibition,[11]; at 11.0 µM,0%
same,growth inhibition,[11]; at 33.0 µM,3%
same,growth inhibition,[11]; [18],-8%
same,growth inhibition,[11]; at 50.0 µM,28.1%
same,growth inhibition,[11]; at 100.0 µM,9%
same,growth inhibition,[12]; at 1.2 µM,21%
same,growth inhibition,[12]; at 3.7 µM,10%
same,growth inhibition,[12]; at 11.0 µM,11%
same,growth inhibition,[12]; at 33.0 µM,19%
same,growth inhibition,[12]; at 100.0 µM,29%
same,growth inhibition,[13]; [17],-61%
same,growth inhibition,[13]; [18],-16%
same,growth inhibition,[13]; at 50.0 µM,3.7%
same,growth inhibition,[14]; at 1.2 µM,2%
same,growth inhibition,[14]; at 3.7 µM,5%
same,growth inhibition,[14]; at 11.0 µM,4%
same,growth inhibition,[14]; at 33.0 µM,4%
same,growth inhibition,[14]; at 100.0 µM,7%
same,growth inhibition,[15]; [17],-50%
same,growth inhibition,[15]; [18],-8%
same,growth inhibition,[15]; at 50.0 µM,9.05%
same,growth inhibition,[16]; at 1.2 µM,10%
same,growth inhibition,[16]; at 3.7 µM,3%
same,growth inhibition,[16]; [17],-51%
same,growth inhibition,[16]; at 11.0 µM,8%
same,growth inhibition,[16]; at 33.0 µM,11%
same,growth inhibition,[16]; [18],1%
same,growth inhibition,[16]; at 50.0 µM,6.1%
same,growth inhibition,[16]; at 100.0 µM,20%
same,growth inhibition,[1]; at 1.2 µM,13%
same,growth inhibition,[1]; at 3.7 µM,12%
same,growth inhibition,[1]; at 11.0 µM,17%
same,growth inhibition,[1]; at 33.0 µM,17%
same,growth inhibition,[1]; at 100.0 µM,29%
same,growth inhibition,[2]; at 1.2 µM,-5%
same,growth inhibition,[2]; at 3.7 µM,-1%
same,growth inhibition,[2]; at 11.0 µM,1%
same,growth inhibition,[2]; at 33.0 µM,8%
same,growth inhibition,[2]; at 100.0 µM,12%
same,growth inhibition,[3]; at 1.2 µM,-5%
same,growth inhibition,[3]; at 3.7 µM,-8%
same,growth inhibition,[3]; at 11.0 µM,3%
same,growth inhibition,[3]; at 33.0 µM,9%
same,growth inhibition,[3]; at 100.0 µM,13%
same,growth inhibition,[4]; [17],-110%
same,growth inhibition,[4]; [18],-30%
same,growth inhibition,[4]; at 50.0 µM,32.7%
same,growth inhibition,[5]; at 1.2 µM,0%
same,growth inhibition,[5]; at 3.7 µM,-3%
same,growth inhibition,[5]; at 11.0 µM,1%
same,growth inhibition,[5]; at 33.0 µM,10%
same,growth inhibition,[5]; at 100.0 µM,22%
